A word on the AC50: it is the concentration giving half of the maximal activity seen.

The nature of assay [1]: ATG_GLI_CIS: Attagene CIS-FACTORIAL HepG2 Assay for human Zinc Finger Protein GLI1 (AID 2282945). The conditions noted are these: HepG2, Attagene cis-factorial reporter mRNA, GLI element; actives raise or lower the signal. The procedure, abridged: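 HepG2 cells transiently transfected with cis-promoter multiplexed reporter units report endogenous transcription factor activity. After 24 h chemical exposure, reporter mRNA was quantified by RT-PCR, 6-FAM labelling, HpaI digestion and capillary electrophoresis, with bidirectional fitting against DMSO.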

Assay [2] addresses Bile acid receptor (Homo sapiens) (UniProt Q96RI1). The assay can be described thus: ATG_IR1_CIS: Attagene CIS-FACTORIAL HepG2 Assay for human Nuclear Receptor Subfamily 1 Group H Member 4 (NR1H4), IR1 submotif (AID 2282946). Conditions: IR1 reporter transcription, actives raise or lower the signal. The procedure, abridged: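 Transient MRTU transfection, HepG2; 24 h dosing; RNA → RT-PCR → 6-FAM primer extension → HpaI digest → capillary electrophoresis fluorescence. Gain/loss of signal fitted relative to DMSO.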

Assay [3] is described as follows: ATG_GRE_CIS: Attagene CIS-FACTORIAL HepG2 Assay for human Glucocorticoid Response Elements (GRE) (AID 2282947). The conditions noted are these: HepG2 GRE cis-reporter, Attagene multiplex mRNA; actives raise or lower the signal. The procedure, abridged:
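HepG2 cells transiently transfected with multiple cis-promoter reporter units measure endogenous TF activity; 24 h compound exposure. Reporter mRNA quantified by RT-PCR, FAM labelling, HpaI digestion and capillary electrophoresis; bidirectional fit vs DMSO baseline.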

Assay [4] is described as follows: ATG_ISRE_CIS: Attagene CIS-FACTORIAL HepG2 Assay for human Interferon Regulatory Factor 1 (IRF1) binding to an Interferon-Stimulated Response Element (ISRE) (AID 2282948). The conditions noted are these: HepG2 ISRE cis-reporter (Attagene), mRNA transcription readout; actives raise or lower the signal. The procedure, abridged: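 Transiently transfected HepG2 cells carrying cis-element reporter units, dosed 24 hours. Reporter mRNA quantified by RT-PCR, fluorescent primer extension, HpaI digestion and capillary electrophoresis. Bidirectional fitting relative to DMSO.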

Assay [5] is described as follows: ATG_M_32_CIS: Attagene CIS-FACTORIAL HepG2 Assay for M32 Transcription Factor (Internal Marker) (AID 2282949).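 Note: background control marker of the multiplexed CIS panel rather than a real target.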 The conditions noted are these: HepG2 Attagene cis-factorial M32 reporter, mRNA; actives raise or lower the signal. The procedure, abridged: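 Internal background marker read-out: RT-PCR/capillary electrophoresis fluorescence of reporter transcripts from transiently transfected HepG2 cells after 24 h chemical exposure. Activity fitted bidirectionally relative to DMSO negative control.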

Assay [6] is described as follows: ATG_M_06_CIS: Attagene CIS-FACTORIAL HepG2 Assay for M06 Transcription Factor (Internal Marker) (AID 2282950). Conditions: HepG2 Attagene CIS-FACTORIAL M06 internal marker reporter; actives raise or lower the signal. The procedure, abridged:
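Fluorescence-labelled RT-PCR products from cis-promoter reporter units, cut with HpaI and resolved by capillary electrophoresis, give the signal. Cells are human HepG2, dosed for 24 h. Serves as background control, fitted relative to DMSO.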

In assay [7] the target is Hypoxia-inducible factor 1-alpha (Homo sapiens) (UniProt Q16665). The assay can be described thus: ATG_HIF1a_CIS: Attagene CIS-FACTORIAL HepG2 Assay for human Hypoxia Inducible Factor 1 (HIF1A) (AID 2282951). The conditions noted are these: HepG2 Attagene cis-factorial HIF1a reporter transcription; actives raise or lower the signal. The procedure, abridged:
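Transient MRTU transfection of human HepG2 liver cells, 24 h compound treatment, then total RNA isolation, oligo(dT) reverse transcription, PCR amplification, fluorescent labelling and capillary electrophoresis of reporter fragments. Gain or loss relative to DMSO.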

Assay [8] concerns the target Hepatocyte nuclear factor 6 (Homo sapiens) (UniProt Q9UBC0). Briefly: ATG_HNF6_CIS: Attagene CIS-FACTORIAL HepG2 Assay for human Hepatocyte Nuclear Factor 6 (HNF6) (AID 2282952). The conditions noted are these: HepG2 Attagene cis-factorial HNF6 reporter transcription; actives raise or lower the signal. The procedure, abridged: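 HepG2 cells transiently transfected with cis-element-driven multiplexed reporter units measuring endogenous transcription factor activity. After 24 h exposure, reporter mRNA quantified by RT-PCR, FAM-labelled fragments and capillary electrophoresis; bidirectional fitting versus DMSO.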

Assay [9] can be described thus: ATG_MRE_CIS: Attagene CIS-FACTORIAL HepG2 Assay for human Metal Responsive Element (MRE) (AID 2282954). The conditions noted are these: HepG2 MRE cis-reporter transcription, Attagene multiplex; actives raise or lower the signal. The procedure, abridged: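 HepG2 cells transiently transfected with multiple cis-element reporter units measure endogenous MTF1-driven transcription. After 24 h compound exposure, reporter mRNA is quantified by RT-PCR with 6-FAM labelling, HpaI digestion and capillary electrophoresis; bidirectional fits versus DMSO.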

Assay [10] has as its target Paired box protein Pax-6 (Homo sapiens) (UniProt P26367). The assay can be described thus: ATG_Pax6_CIS: Attagene CIS-FACTORIAL HepG2 Assay for human Paired Box 6 (PAX6) (AID 2282956). The conditions noted are these: HepG2 CIS-FACTORIAL PAX6 reporter transcription, RNA readout; actives raise or lower the signal. The procedure, abridged:
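HepG2 cells transiently transfected with cis-promoter-driven multiplexed reporter units sensing endogenous transcription factor activity; 24 h chemical exposure. Reporter mRNA quantified by RT-PCR, 6-FAM labelling, HpaI digestion and capillary electrophoresis; bidirectional fit versus DMSO baseline.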

The nature of assay [11]: ATG_PXRE_CIS: Attagene CIS-FACTORIAL HepG2 Assay for human Pregnane X Receptor Element (PXRE) (AID 2282957). Conditions: HepG2 Attagene CIS-FACTORIAL PXRE reporter, mRNA; actives raise or lower the signal. The procedure, abridged: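 HepG2 cells transiently transfected with cis-element-driven multiplexed reporter units; after 24 h chemical exposure, reporter mRNA measured by RT-PCR, 6-FAM labelling, HpaI digestion and capillary electrophoresis. Bidirectional fitting relative to DMSO.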

Assay [12] can be described thus: ATG_PPRE_CIS: Attagene CIS-FACTORIAL HepG2 Assay for human Peroxisome Proliferator-activated Response Element (PPRE) (AID 2282958). Conditions: HepG2 PPRE cis-element reporter, Attagene transcription factor profiling; actives raise or lower the signal. The procedure, abridged: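 HepG2, transient MRTU transfection (cis promoter elements, endogenous TFs). 24 h dosing. RNA → oligo(dT) RT → PCR → 6-FAM primer extension → HpaI digest → CE. Bidirectional fit vs DMSO.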

A short description of assay [13]: ATG_RORE_CIS: Attagene CIS-FACTORIAL HepG2 Assay for human RAR-related Orphan Receptor Element (RORE) (AID 2282959). Conditions: HepG2 Attagene cis-factorial RORE reporter, mRNA; actives raise or lower the signal. The procedure, abridged:
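Transient MRTU transfection of human HepG2 liver cells (FuGene 6); 24 h compound exposure; TriZol RNA, oligo(dT) RT, PCR, FAM labeling, HpaI cut, CE fragment analysis. DMSO = negative control/baseline.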

Assay [14] can be described thus: ATG_Sox_CIS: Attagene CIS-FACTORIAL HepG2 Assay for human SRY-box transcription factor (SOX) (AID 2282960). The conditions noted are these: HepG2 Attagene cis-factorial SOX reporter, mRNA; actives raise or lower the signal. The procedure, abridged:
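Endogenous factor activity in human liver HepG2 cells carrying transfected cis-regulated reporter units. RNA taken 24 h post-dose, reverse-transcribed, PCR-amplified and sized by capillary electrophoresis. Gain or loss of signal fitted relative to DMSO.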

The target in assay [15] is Transcription factor Sp1 (Homo sapiens) (UniProt P08047). The assay can be described thus: ATG_Sp1_CIS: Attagene CIS-FACTORIAL HepG2 Assay for human Specificity Protein 1 (Sp1) (AID 2282961). The conditions noted are these: HepG2 Sp1 cis-reporter transcription, actives raise or lower the signal. The procedure, abridged:
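Transient MRTU-transfected HepG2, 24 h compound exposure. Total RNA → oligo(dT) RT → PCR of reporter → 6-FAM primer extension → HpaI digest → CE. Endpoint fitted both directions vs DMSO.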

Assay [16] in a line: ATG_SREBP_CIS: Attagene CIS-FACTORIAL HepG2 Assay for human Sterol Regulatory Element Binding (SREBP) (AID 2282962). The conditions noted are these: HepG2 Attagene cis-factorial SREBP reporter, mRNA; actives raise or lower the signal. The procedure, abridged:
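HepG2 cells transiently transfected with multiplexed cis-promoter reporter units sensing endogenous transcription factors; reporter mRNA measured 24 h after dosing by RT-PCR, 6-FAM labeling, HpaI digestion and capillary electrophoresis. Bidirectional fit versus DMSO.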

For assay [17], the target named is Signal transducer and activator of transcription 3 (Homo sapiens) (UniProt P40763). Briefly: ATG_STAT3_CIS: Attagene CIS-FACTORIAL HepG2 Assay for human Signal Transducer and Activator of Transcription 3 (STAT3) (AID 2282963). The conditions noted are these: HepG2, Attagene cis-factorial STAT3 reporter transcription; actives raise or lower the signal. The procedure, abridged: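 HepG2 cells transiently transfected with cis-element-driven multiple reporter transcription units; after 24 h chemical exposure, reporter mRNA measured by RT-PCR, 6-FAM primer-extension labelling, HpaI digestion and capillary electrophoresis. Bidirectional fitting versus DMSO baseline.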

Assay [18] can be described thus: ATG_TA_CIS: Attagene CIS-FACTORIAL HepG2 Assay for human TA Basal Promoter (AID 2282964). The conditions noted are these: HepG2 Attagene CIS-factorial TA basal promoter reporter; actives raise or lower the signal. The procedure, abridged: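 Multiplexed mRNA reporter assay, HepG2, 24 h. Reporter cDNA amplified, 6-FAM primer-extended, HpaI-cut, CE-sized; DMSO = negative control and baseline.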

Assay [19] is described as follows: ATG_PBREM_CIS: Attagene CIS-FACTORIAL HepG2 Assay for human Phenobarbital-responsive Enhancer Module (PBREM) (AID 2282955). Conditions: HepG2 PBREM cis-reporter, Attagene multiplexed transcription; actives raise or lower the signal. The procedure, abridged:
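Endogenous transcription factors in human liver HepG2 cells drive a PBREM cis-element reporter, whose transcript level after 24 h treatment is quantified by RT-PCR with capillary electrophoresis; activity fitted in both directions against DMSO.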

For assay [20], the target named is Heat shock factor protein 1 (Homo sapiens) (UniProt Q00613). Briefly: ATG_HSE_CIS: Attagene CIS-FACTORIAL HepG2 Assay for human Heat Shock Transcription Factor 1 (HSE) (AID 2282953). The conditions noted are these: HepG2 HSE cis-reporter, Attagene RNA transcription; actives raise or lower the signal. The procedure, abridged: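 After a 24 h incubation with test chemical, transfected HepG2 cells were harvested for RNA; reporter transcripts were measured by RT-PCR and capillary electrophoresis. Values reflect gain or loss of signal relative to DMSO.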

Calls of active or inactive are those of the source. Rule for the calls: active = hit-call score of the fitted dose curve at least 0.9, where 1 is the maximum; inactive = score below 0.9.

Paired box protein Pax-6 (Homo sapiens), sequence (P26367 whole entry, looked up): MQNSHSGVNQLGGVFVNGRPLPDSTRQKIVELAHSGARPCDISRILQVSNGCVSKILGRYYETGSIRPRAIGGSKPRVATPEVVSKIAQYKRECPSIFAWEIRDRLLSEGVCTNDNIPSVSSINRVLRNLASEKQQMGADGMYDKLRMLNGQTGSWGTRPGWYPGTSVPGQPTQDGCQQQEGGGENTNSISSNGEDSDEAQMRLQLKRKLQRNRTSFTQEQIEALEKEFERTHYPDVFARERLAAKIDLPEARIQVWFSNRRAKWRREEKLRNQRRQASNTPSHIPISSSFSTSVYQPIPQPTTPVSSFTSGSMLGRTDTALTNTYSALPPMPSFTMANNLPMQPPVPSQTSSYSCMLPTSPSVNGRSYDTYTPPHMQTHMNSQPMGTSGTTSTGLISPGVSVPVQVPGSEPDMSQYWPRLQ
Transcription factor Sp1 (Homo sapiens), sequence (P08047 whole entry, looked up): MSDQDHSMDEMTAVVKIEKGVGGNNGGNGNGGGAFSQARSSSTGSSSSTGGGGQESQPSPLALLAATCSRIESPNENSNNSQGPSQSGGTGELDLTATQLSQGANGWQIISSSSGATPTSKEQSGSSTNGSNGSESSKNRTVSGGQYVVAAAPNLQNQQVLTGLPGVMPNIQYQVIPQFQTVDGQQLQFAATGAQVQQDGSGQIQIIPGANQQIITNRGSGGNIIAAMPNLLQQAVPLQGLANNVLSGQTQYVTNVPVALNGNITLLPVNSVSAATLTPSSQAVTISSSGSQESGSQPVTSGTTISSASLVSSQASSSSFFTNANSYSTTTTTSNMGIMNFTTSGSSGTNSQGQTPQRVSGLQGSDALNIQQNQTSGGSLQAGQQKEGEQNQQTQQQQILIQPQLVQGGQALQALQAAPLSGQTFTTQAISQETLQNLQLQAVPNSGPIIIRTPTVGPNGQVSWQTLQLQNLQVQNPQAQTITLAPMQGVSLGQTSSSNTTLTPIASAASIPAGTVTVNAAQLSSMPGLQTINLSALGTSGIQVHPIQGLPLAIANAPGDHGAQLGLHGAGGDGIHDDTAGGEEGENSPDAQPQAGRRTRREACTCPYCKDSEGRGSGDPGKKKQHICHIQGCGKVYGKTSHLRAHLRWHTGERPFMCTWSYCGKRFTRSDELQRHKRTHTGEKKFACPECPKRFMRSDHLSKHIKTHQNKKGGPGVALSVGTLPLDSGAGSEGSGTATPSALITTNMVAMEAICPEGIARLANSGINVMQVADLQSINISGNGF
Signal transducer and activator of transcription 3 (Homo sapiens), sequence (P40763 whole entry, looked up): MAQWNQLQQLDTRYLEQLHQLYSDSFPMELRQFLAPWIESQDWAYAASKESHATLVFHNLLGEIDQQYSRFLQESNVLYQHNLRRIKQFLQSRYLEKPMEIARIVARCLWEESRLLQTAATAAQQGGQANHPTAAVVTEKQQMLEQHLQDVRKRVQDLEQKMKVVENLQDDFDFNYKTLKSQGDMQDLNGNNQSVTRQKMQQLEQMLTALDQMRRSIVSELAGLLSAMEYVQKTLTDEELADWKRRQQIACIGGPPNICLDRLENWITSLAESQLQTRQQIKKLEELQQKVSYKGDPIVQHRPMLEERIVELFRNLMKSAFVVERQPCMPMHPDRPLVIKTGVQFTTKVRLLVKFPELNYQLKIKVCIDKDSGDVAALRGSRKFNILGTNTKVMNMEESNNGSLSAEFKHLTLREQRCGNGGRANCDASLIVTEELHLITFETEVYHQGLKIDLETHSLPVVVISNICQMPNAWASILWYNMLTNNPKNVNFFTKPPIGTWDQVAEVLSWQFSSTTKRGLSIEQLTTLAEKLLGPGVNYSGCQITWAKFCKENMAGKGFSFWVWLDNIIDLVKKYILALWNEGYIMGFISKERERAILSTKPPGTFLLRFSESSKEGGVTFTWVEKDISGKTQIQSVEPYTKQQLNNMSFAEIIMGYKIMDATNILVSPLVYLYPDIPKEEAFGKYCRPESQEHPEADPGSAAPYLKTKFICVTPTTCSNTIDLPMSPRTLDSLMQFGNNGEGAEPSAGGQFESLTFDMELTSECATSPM
Hypoxia-inducible factor 1-alpha (Homo sapiens), sequence (Q16665 whole entry, looked up, the tested form may be a part): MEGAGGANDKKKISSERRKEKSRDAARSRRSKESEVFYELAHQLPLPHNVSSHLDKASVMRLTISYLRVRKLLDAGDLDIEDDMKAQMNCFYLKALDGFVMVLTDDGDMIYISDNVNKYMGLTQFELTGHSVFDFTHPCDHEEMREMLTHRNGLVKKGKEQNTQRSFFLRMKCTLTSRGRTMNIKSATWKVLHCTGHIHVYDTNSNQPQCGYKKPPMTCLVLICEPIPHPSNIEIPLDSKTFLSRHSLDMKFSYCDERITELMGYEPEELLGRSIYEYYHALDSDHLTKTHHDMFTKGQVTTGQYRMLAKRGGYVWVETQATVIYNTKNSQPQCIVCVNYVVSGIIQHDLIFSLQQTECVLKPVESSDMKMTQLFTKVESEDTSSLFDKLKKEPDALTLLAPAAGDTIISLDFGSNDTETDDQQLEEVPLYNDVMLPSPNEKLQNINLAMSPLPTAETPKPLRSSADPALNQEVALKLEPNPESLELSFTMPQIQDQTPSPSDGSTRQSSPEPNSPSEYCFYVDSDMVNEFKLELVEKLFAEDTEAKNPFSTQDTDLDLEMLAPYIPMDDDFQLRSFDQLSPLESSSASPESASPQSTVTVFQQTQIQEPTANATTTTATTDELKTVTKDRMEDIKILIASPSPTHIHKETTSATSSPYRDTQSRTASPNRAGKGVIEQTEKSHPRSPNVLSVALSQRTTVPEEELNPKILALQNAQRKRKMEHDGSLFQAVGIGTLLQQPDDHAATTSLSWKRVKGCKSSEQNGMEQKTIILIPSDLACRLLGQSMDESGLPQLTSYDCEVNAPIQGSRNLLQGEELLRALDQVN
Bile acid receptor (Homo sapiens), sequence (Q96RI1 whole entry, looked up): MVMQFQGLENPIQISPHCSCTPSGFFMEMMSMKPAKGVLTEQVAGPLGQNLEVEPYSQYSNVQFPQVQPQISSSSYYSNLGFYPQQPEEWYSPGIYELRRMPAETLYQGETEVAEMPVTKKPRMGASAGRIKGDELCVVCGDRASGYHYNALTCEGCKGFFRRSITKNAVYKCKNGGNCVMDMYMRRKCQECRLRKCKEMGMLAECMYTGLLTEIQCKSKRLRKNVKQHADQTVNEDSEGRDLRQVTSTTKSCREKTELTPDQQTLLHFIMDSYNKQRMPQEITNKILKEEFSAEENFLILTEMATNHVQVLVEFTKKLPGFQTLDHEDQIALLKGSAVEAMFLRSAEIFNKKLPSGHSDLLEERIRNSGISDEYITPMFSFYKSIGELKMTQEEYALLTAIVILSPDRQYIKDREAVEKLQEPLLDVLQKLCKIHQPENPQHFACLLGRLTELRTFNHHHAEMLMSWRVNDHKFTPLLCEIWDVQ
Hepatocyte nuclear factor 6 (Homo sapiens), sequence (Q9UBC0 whole entry, looked up, the tested form may be a part): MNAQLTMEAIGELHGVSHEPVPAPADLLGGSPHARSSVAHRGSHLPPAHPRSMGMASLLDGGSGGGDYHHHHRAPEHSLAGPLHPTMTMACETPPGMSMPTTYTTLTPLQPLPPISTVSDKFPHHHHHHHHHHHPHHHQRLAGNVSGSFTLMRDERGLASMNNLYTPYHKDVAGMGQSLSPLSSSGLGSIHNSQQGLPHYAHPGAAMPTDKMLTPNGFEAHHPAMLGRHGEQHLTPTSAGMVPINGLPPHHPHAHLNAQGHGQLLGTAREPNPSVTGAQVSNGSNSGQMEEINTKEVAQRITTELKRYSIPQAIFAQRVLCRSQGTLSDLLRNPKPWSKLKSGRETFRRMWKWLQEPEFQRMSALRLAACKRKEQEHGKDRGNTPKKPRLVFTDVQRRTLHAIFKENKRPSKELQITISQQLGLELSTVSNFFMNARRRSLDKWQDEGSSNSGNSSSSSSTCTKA
Heat shock factor protein 1 (Homo sapiens), sequence (Q00613 whole entry, looked up): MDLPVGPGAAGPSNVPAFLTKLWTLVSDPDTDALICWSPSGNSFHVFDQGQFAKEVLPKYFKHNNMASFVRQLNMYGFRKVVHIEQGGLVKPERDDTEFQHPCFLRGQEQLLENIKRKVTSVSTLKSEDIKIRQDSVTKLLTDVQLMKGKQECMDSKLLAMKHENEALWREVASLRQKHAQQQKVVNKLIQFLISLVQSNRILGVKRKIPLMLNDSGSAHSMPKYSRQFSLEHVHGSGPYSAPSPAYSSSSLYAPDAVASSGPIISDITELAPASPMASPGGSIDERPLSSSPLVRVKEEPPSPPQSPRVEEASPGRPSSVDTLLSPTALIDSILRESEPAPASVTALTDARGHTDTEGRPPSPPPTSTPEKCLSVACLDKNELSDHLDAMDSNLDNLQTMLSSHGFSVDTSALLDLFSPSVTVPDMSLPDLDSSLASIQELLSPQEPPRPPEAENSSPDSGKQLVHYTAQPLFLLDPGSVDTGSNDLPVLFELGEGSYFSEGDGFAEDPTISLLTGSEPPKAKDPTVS

As to `CC(=O)OC1CCCCC1`, the outcome in assay [1], in assay [2], in assay [3], in [4], in assay [5] and in assay [6] was inactive. In addition, the compound was called inactive in [7], in [8], in assay [9], in assay [10], in assay [11] and in assay [12]. Further, the compound was called inactive in assay [13], in assay [14], in assay [15], in assay [16], in assay [17] and in assay [18].
Consider `Nc1ccc(C(=O)OCCCOC(=O)c2ccc(N)cc2)cc1`, for which the call in assay [1], in [2], in assay [3], in assay [4], in assay [5] and in assay [7] was inactive. Moreover, the compound was called inactive in assay [8], in assay [9], in assay [19], in assay [10], in [15] and in assay [16]. The call in assay [17] was inactive. In addition, the half-maximal activity concentration (AC50) in [11] is 27.5 µM (active).
As to `C=CCCCCCCCCOC(C)=O`, the outcome in assay [1], in assay [2], in [3], in assay [4], in [5] and in [7] was inactive. The outcome in assay [8], in assay [9], in assay [10], in [11], in assay [13] and in assay [14] was inactive. For the same compound, the compound was called inactive in assay [15], in assay [16] and in assay [17].
Regarding `C/C=C/C=C/CCCCCCCO`, the AC50 is 168 µM (active) in [1]; 172 µM (active) in assay [2]; 168 µM (active) in [20]; 121 µM (active) in assay [9]; 76 µM (active) in [10]; 100 µM (active) in assay [18]. Moreover, the compound was classed as inactive in [3], in assay [4], in [5], in assay [6], in [8] and in assay [12]. Also, the compound was called inactive in assay [14], in [15], in [16] and in assay [17].

(Values after PubChem BioAssay (EPA / NIEHS).)
